According to PubChem BioAssay (EPA / NIEHS):
Where a structure was tested more than once in an assay, its records may differ in their call. The source made the active and inactive calls. How the source made its calls: active means hit-call score of the fitted dose curve at least 0.9, where 1 is the maximum; inactive means score below 0.9.

Columns and labels:
[1] = read-out: Urokinase-type plasminogen activator receptor (uPAR), PLAUR (gene 5329); assay: BSK_4H_uPAR: BioMAP Diversity Plus: 4H Assay for Urokinase-type plasminogen activator receptor (uPAR) Biomarker Activity (AID 2283030); conditions: primary human endothelial cells (HUVEC); actives raise or lower the signal
Outline: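 Human umbilical vein endothelial cells in the 4H system, 24 h after chemical dosing. Cell-surface uPAR measured by ELISA, fitted in both directions versus DMSO; cytotoxicity checked by SRB total protein in parallel cultures.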

[2] = read-out: Vascular endothelial growth factor receptor 2 (Homo sapiens) (UniProt P35968); assay: BSK_4H_VEGFRII: BioMAP Diversity Plus: 4H Assay for Vascular endothelial growth factor receptor 2 (VEGFR2) Biomarker Activity (AID 2283031); conditions: primary human endothelial cells (HUVEC); actives raise or lower the signal
Outline: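 Primary human umbilical vein endothelial cells (4H system), 24 h exposure; cell-surface VEGFR2 measured by ELISA. Bidirectional fitting versus DMSO; cytotoxicity checked in parallel by SRB total-protein staining.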

[3] = read-out: Vascular cell adhesion molecule 1 (VCAM1), VCAM1 (gene 7412); assay: BSK_4H_VCAM1: BioMAP Diversity Plus: 4H Assay for Vascular cell adhesion molecule 1 (VCAM1) Biomarker Activity (AID 2283033); conditions: primary human endothelial cells (HUVEC); actives raise or lower the signal
Outline: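 ELISA read-out of VCAM-1 on human umbilical vein endothelium 24 hours after chemical dosing; gain or loss of signal was fitted relative to DMSO, with sulforhodamine B staining of parallel cultures flagging overt cytotoxicity.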

[4] = read-out: Interferon-gamma inducible Protein 10 (IP10), CXCL10 (gene 3627); assay: BSK_BE3C_IP10: BioMAP Diversity Plus: BE3C Assay for Interferon-gamma inducible Protein 10 (IP10) Biomarker Activity (AID 2283034); conditions: primary human bronchial epithelial cells; actives raise or lower the signal
Outline: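 Chemical is dosed onto human lung bronchial epithelial primary cells, cultures are incubated 24 h, and IP-10 is then quantified by ELISA. Gain or loss of signal is fitted in both directions relative to DMSO.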

[5] = read-out: Monokine induced gamma interferon (MIG), CXCL9 (gene 4283); assay: BSK_BE3C_MIG: BioMAP Diversity Plus: BE3C Assay for Monokine induced gamma interferon (MIG) Biomarker Activity (AID 2283035); conditions: primary human bronchial epithelial cells; actives raise or lower the signal;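 further: MIG protein measured by ELISA in BE3C cultures after 24 h of dosing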
Outline: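 MIG level was determined by ELISA after 24 h chemical treatment of primary human bronchial epithelial cells. Values were fitted bidirectionally with DMSO as the negative control and activity baseline.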

[6] = read-out: Plasminogen activator inhibitor-1 (PAI1), SERPINE1 (gene 5054); assay: BSK_BE3C_PAI1: BioMAP Diversity Plus: BE3C Assay for Plasminogen activator inhibitor-1 (PAI1) Biomarker Activity (AID 2283037); conditions: primary human bronchial epithelial cells; actives raise or lower the signal
Outline: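 Primary human lung bronchial epithelial cells; chemical dosing; 24 h; PAI-1 measured by ELISA; bidirectional fit referenced to DMSO as negative control.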

[7] = read-out: urokinase plasminogen activator (uPA), PLAU (gene 5328); assay: BSK_BE3C_uPA: BioMAP Diversity Plus: BE3C Assay for urokinase plasminogen activator (uPA) Biomarker Activity (AID 2283038); conditions: primary human bronchial epithelial cells; actives raise or lower the signal
Outline: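 Primary human bronchial epithelial cells, uPA measured by ELISA 24 h after dosing. Bidirectional change relative to DMSO; cytotoxicity checked in parallel cultures by sulforhodamine B total-protein staining.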

[8] = read-out: Urokinase-type plasminogen activator receptor (uPAR), PLAUR (gene 5329); assay: BSK_BE3C_uPAR: BioMAP Diversity Plus: BE3C Assay for Urokinase-type plasminogen activator receptor (uPAR) Biomarker Activity (AID 2283039); conditions: primary human bronchial epithelial cells; actives raise or lower the signal;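 further: cells exposed to compound for one day before measurement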
Outline: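 Human bronchial epithelial primary cells; chemical exposure 24 h; uPAR by ELISA; bidirectional fit vs DMSO control.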

[9] = read-out: Interleukin-6 (IL6), IL6 (gene 3569); assay: BSK_CASM3C_IL6: BioMAP Diversity Plus: CASM3C Assay for Interleukin-6 (IL6) Biomarker Activity for (AID 2283040); conditions: primary human coronary artery smooth muscle cells; actives raise or lower the signal
[10] = read-out: Tissue plasminogen activator (tPA), PLAT (gene 5327); assay: BSK_BE3C_tPA: BioMAP Diversity Plus: BE3C Assay for Tissue plasminogen activator (tPA) Biomarker Activity (AID 2283041); conditions: primary human bronchial epithelial cells; actives raise or lower the signal;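 further: tPA level quantified by ELISA one day after compound addition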
Outline: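 Primary human lung bronchial epithelial cultures receive test chemical; after 24 h, tPA is quantified by ELISA, and gain or loss of signal is fitted bidirectionally relative to DMSO baseline.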

[11] = read-out: Interleukin-8 (IL8), CXCL8 (gene 3576); assay: BSK_CASM3C_IL8: BioMAP Diversity Plus: CASM3C Assay for Interleukin-8 (IL8) Biomarker Activity (AID 2283042); conditions: primary human coronary artery smooth muscle cells; actives raise or lower the signal;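 further: IL-8 protein level quantified by ELISA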
[12] = read-out: Human Leukocyte Antigen - DR isotype (HLADR), HLA-DRA (gene 3122); assay: BSK_CASM3C_HLADR: BioMAP Diversity Plus: CASM3C Assay for Human Leukocyte Antigen - DR isotype (HLADR) Biomarker Activity (AID 2283043); conditions: primary human coronary artery smooth muscle cells; actives raise or lower the signal;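 further: cell-surface HLA-DR protein level quantified by ELISA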
[13] = read-out: Macrophage colony-stimulating factor (MCSF), CSF1 (gene 1435); assay: BSK_CASM3C_MCSF: BioMAP Diversity Plus: CASM3C Assay for Macrophage colony-stimulating factor (MCSF) Biomarker Activity (AID 2283044); conditions: primary human coronary artery smooth muscle cells; actives raise or lower the signal;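 further: M-CSF protein amount quantified by ELISA after 24 h exposure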
[14] = read-out: Low-density lipoprotein receptor (LDLR), LDLR (gene 3949); assay: BSK_CASM3C_LDLR: BioMAP Diversity Plus: CASM3C Assay for Low-density lipoprotein receptor (LDLR) Biomarker Activity (AID 2283045); conditions: primary human coronary artery smooth muscle cells; actives raise or lower the signal;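 further: LDLR protein level on the cell surface quantified by ELISA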
[15] = read-out: Monocyte Chemoattractant Protein-1 (MCP1), CCL2 (gene 6347); assay: BSK_CASM3C_MCP1: BioMAP Diversity Plus: CASM3C Assay for Monocyte Chemoattractant Protein-1 (MCP1) Biomarker Activity (AID 2283046); conditions: primary human coronary artery smooth muscle cells; actives raise or lower the signal;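 further: MCP-1 level quantified by ELISA 24 h after dosing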
[16] = BSK_CASM3C_Proliferation: Cell Proliferation Assessment in the BioMAP Diversity Plus: CASM3C Assay (AID 2283047); conditions: primary human coronary artery smooth muscle cells;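 further: sulforhodamine B total protein stain as relative cell number at 560 nm; sub-confluent cells exposed 48 h before staining; fitted both ways against DMSO so gain or loss of cell number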
[17] = read-out: Monokine induced gamma interferon (MIG), CXCL9 (gene 4283); assay: BSK_CASM3C_MIG: BioMAP Diversity Plus: CASM3C Assay for Monokine induced gamma interferon (MIG) Biomarker Activity (AID 2283048); conditions: primary human coronary artery smooth muscle cells; actives raise or lower the signal;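 further: MIG protein level measured by ELISA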
[18] = read-out: serum amyloid A (SAA), SAA1 (gene 6288); assay: BSK_CASM3C_SAA: BioMAP Diversity Plus: CASM3C Assay for serum amyloid A (SAA) Biomarker Activity (AID 2283049); conditions: primary human coronary artery smooth muscle cells; actives raise or lower the signal;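 further: SAA protein level quantified by ELISA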
[19] = read-out: Transforming growth factor beta 1 (TGFb1), TGFB1 (gene 7040); assay: BSK_BE3C_TGFb1: BioMAP Diversity Plus: BE3C Assay for Transforming growth factor beta 1 (TGFb1) Biomarker Activity (AID 2283036;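 further: TGF-b1 protein level measured by ELISA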); conditions: primary human bronchial epithelial cells; actives raise or lower the signal
Outline: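 Primary human lung bronchial epithelial cells; compound exposure 24 h; TGF-b1 by ELISA; bidirectional fit, DMSO baseline. Parallel SRB total-protein staining for cytotoxicity.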

[20] = read-out: Human Leukocyte Antigen - DR isotype (HLADR), HLA-DRA (gene 3122); assay: BSK_BE3C_HLADR: BioMAP Diversity Plus: BE3C Assay for Human Leukocyte Antigen - DR isotype (HLADR) Biomarker Activity (AID 2283032); conditions: primary human bronchial epithelial cells; actives raise or lower the signal
Outline: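 ELISA read-out of HLA-DR on human lung bronchial epithelial primary cells, measured 24 h post-dosing. Both increases and decreases were scored relative to DMSO vehicle.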

Measured: AC50

O=S(=O)(O)C(F)(F)C(F)(F)C(F)(F)C(F)(F)F
inactive: [1] | [2] | [3] | [4] | [5] | [6] | [7] | [8] | [9] | [10] | [11] | [12] | [13] | [14] | [15] | [16] | [17] | [18]
active: [18] 0.558 µM

COS(=O)(=O)OC
not listed: [20]
inactive: all other assays above

CCSC(=O)N(CC)C1CCCCC1
not listed: [19] | [20]
inactive: all other assays above

CN(C)c1nc(=O)n(C2CCCCC2)c(=O)n1C
not listed: [19] | [20]
inactive: all other assays above

C[C@]12CCC(=O)C=C1CC[C@@H]1[C@@H]2CC[C@]2(C)C(=O)CC[C@@H]12
active: [14] 4.9 µM
not listed: [1] | [19]
inactive: all other assays above

Cc1ccccc1CO[C@@H]1C[C@@]2(C(C)C)CC[C@]1(C)O2
active: [7] 11.2 µM
not listed: [20]
inactive: all other assays above

Cc1ccc(O)c(C)c1
active: [3] 5.94 µM | [9] 1.29 µM | [12] 20.7 µM
not listed: [19] | [20]
inactive: all other assays above

O=C(O)C(F)(F)C(F)(F)C(F)(F)C(F)(F)C(F)(F)F
not listed: [19] | [20]
inactive: all other assays above
